High-throughput results (PubChem BioAssay)
Giardia killer: Giardia lamblia killing | activity change, % at 7.66 µM, hits read low | 0.15% of 340,000 active | Giardia lamblia trophozoite viability; in the data active = activity change below about -80%; inconclusive = between about -30% and that limit;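 also: parasites exposed to compound for two days anaerobically before the ATP read; % is scaled to controls: 0 for no effect and ±100 for the full control effect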
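Luminescent ATP signal served as the viability read-out, measured 15-30 min after adding ATP detection reagent to trophozoites that had been incubated with compounds for 48 hrs at 37 deg C anaerobically at 100 cells/well.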
RORgamma inh: blocks mouse ROR gamma transcriptional activity. P51450. Potency, µM (titrated, usually from 53.6 µM), for inactives: top-dose activity change, negative = inhibition, hits mostly inhibitors. 5.4% of 310,000 active. AID 2551. Drosophila S2 Gal4-RORgamma UAS-luciferase reporter, 20 h; also: potency is read from the fitted curve at half-maximal effect; % is scaled to controls: 0 for no effect and ±100 for the full control effect; nearly all actives have a fitted effect of over 60% in size
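A Gal4/UAS one-hybrid system in insect cells: metallothionein-promoter Gal4–ROR gamma fusion plus Photinus luciferase reporter. Copper sulfate 700 uM final, 20 hr ambient incubation, luminescent detection after 10 min with reagent.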
a7 integrin act: activators of alpha7 integrin expression for muscular dystrophy; Potency, µM (top dose mostly 38.3 µM), without a hit: top-dose activation, most hits filed as activators; 0.064% of 350,000 active; alpha7betagal myoblasts, beta-gal FDG fluorescence, 48 h;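 also: potency is read from the fitted curve at half-maximal effect; 100% = response of the positive control SU9516; nearly all actives have a fitted effect of over 60% in size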
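Alpha7betagal+/- myoblasts (passage 13) were plated 16-24 hr, then exposed to compounds (1:260 dilution of DMSO stock) for 48 hours at 37C. After MPER lysis, β-galactosidase reporter activity was read as FDG fluorescence (ex 480/em 540) after 30 minutes.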
ERG Ets-DNA blk: inhibitors of human ERG Ets domain-DNA interaction. Potency, µM (series often up to 76.9 µM), without a hit: at the top dose FP activity, negative = inhibition, most hits filed as inhibitors. 0.028% of 370,000 active. AID 624246. fluorescence polarization, His-ERG Ets domain / labelled DNA. P11308; active = well fitted inhibition curve with a large enough effect in the polarisation, with a control signal flat; inconclusive = small, poorly fitted or top-dose-only effect, or effect the other way, or a change in a side signal; inactive = no such curve, though single readings can be large or run the other way; the % refers to the polarisation;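 also: polarization taken with two DNA probes labelled with fluorescein and Texas red; potency is read from the fitted curve at half-maximal effect; % of control where 0% means no effect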
Target sequence (P11308 whole entry, looked up, the tested form may be a part): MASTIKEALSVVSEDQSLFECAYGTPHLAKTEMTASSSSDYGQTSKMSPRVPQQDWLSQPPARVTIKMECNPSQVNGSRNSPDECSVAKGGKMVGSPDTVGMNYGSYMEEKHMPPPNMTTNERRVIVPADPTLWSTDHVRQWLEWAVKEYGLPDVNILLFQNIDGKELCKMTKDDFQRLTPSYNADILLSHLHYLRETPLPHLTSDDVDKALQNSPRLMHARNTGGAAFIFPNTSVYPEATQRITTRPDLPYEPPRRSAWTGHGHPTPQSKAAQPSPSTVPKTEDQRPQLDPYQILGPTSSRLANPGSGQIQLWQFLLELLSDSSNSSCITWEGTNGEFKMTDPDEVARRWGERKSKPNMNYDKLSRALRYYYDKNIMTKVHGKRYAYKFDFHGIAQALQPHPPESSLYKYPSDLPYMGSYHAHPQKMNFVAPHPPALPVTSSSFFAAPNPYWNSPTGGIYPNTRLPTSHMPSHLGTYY
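His-tagged ERG Ets domain (1 uM in the protein solution; 300mM KCl, 50mM Tris-HCl, 1mM EDTA, 1mM DTT, pH 7.5) received compound, then a probe mix of 5 nM fluorescein-DNA and 100nM Texas-615-DNA. Fluorescence polarization was read for both dyes.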
Gal4-VP16 FLuc: counter-screen for ROR gamma inhibitors: Gal4-VP16 reporter; 3.5% of 310,000 active; Potency, µM (doses to about 53.6 µM), inactives show at the highest dose activity, negative = inhibition, hits mostly inhibitors; Drosophila S2 Gal4-VP16 UAS-luciferase, luminescence, 20 h;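 also: Gal4-VP16 expression switched on by copper sulfate through the metallothionein promoter; potency is read from the fitted curve at half-maximal effect; % is scaled to controls: 0 for no effect and ±100 for the full control effect; nearly all actives have a fitted effect of over 50% in size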
Active calls of the source: *; ? = inconclusive; nt = no result shown; [ ] = remark or other dose. The entries come from a sample that favours hits as a whole. Unless noted, calls follow the shape of the dose curve; as a rule, active = well fitted curve in the direction sought with a large enough effect; inconclusive = small, poorly fitted or top-dose-only effect, or another doubt; inactive = no such curve, though single readings can be large; an effect the other way counts as inactive or inconclusive.

SMILES	Giardia killer	RORgamma inh	a7 integrin act	ERG Ets-DNA blk	Gal4-VP16 FLuc
CCOc1cc(/C=N/Nc2ncnc(Cl)c2N)ccc1O	11.2	20µM*	10.8%	-0.2%	?
CC(=O)C(Sc1ccc2nnc(-c3ccc(F)cc3)n2n1)C(C)=O	25.2	?	-27.0%	8.7%	-19.7%
CCOC(=O)C1=C(C)Nc2nnnn2C1c1c[nH]c2ccccc12 (centres undefined)	nt	49.0%	nt	nt	22.4µM*
CCCn1c(C(CO)Nc2nc(-c3cccc(Br)c3)cs2)nc2ccccc21 (centres undefined)	-2.7	12.6µM*	-37.4%	5.3%	?
Cc1ccccc1C(=O)NC(=S)Nc1ccc(S(=O)(=O)N2CCN(C)CC2)cc1	3.0	-4.4%	9.2%	4.5%	?
Cc1ccccc1C(=O)NNC(=O)C(=O)Nc1cccc(Cl)c1C	2.1	31.7%	14.1%	1.2%	?
c1ccn2cc(C34CC5CC(CC(C5)C3)C4)nc2c1	2.9	5.62µM*	10.3%	-0.4%	22.4µM*
Cc1cccc(C(=O)N(Cc2ccco2)Cc2ccccc2F)c1	nt	nt	nt	-10.6%	nt
CC1(C)OCC(CSC2=C(SCC3COC(C)(C)O3)C(=O)c3ncccc3C2=O)O1 (centres undefined)	nt	11.2µM*	nt	nt	15.8µM*
CCn1c(=O)n(-c2ccc3c(c2)OCO3)c2nc(-c3ccc(C(C)C)cc3)nc(C(N)=O)c21	nt	nt	nt	14.2%	nt
CNC1=C(Br)C(=O)c2ccncc2C1=O	nt	2.24µM*	nt	nt	5.62µM*
O=C1C2=C(C(=O)c3ccccc31)C1O[C@](c3ccsc3)(Cc3ccccc31)O2	nt	20.9%[10 µM]	nt	nt	1.4%[10 µM]
Oc1ccc(NCc2cccc(OCc3ccccc3)c2)cc1	-5.0	11.2µM*	-11.6%	?	?
COc1cccc(/C=N/NC(=O)N/N=C/c2cccc(OC)c2O)c1O	-22.2	-22.8%	-24.6%	-0.1%	3.6%
COc1cc2c(cc1OC)CN(C(=S)Nc1ccccc1)CC2	6.7	11.2µM*	-9.4%	nt	-9.5%
C[C@H]1CN([C@@H](C)CO)C(=O)CCCn2cc(nn2)CO[C@@H]1CN(C)C(=O)c1ccncc1	nt	nt	19.5%	nt	nt
NC1=NN=C(c2ccc3c(c2)OCCO3)CS1	-15.9	10µM*	-5.5%	2.3%	10µM*
COc1ccc2c(c1[N+](=O)[O-])CCC/C2=N/OC(=O)c1cccc2ccccc12	11.0	-23.2%	-11.3%	-2.8%	14.1µM*
CCc1cc(C(=O)c2ccc(Br)cc2)c(NC(=O)CN(CC)CC)s1	0.1	6.31µM*	20.5%	9.8%	11.2µM*
COCc1nnc(NC(=O)c2ccc(S(=O)(=O)N(C)c3ccccc3)cc2)o1	-17.5	1.58µM*	0.0%	10.6%	2.51µM*
COc1ccc(-n2c(=S)[nH]c3cc(C(=O)Nc4ccc(OC)c(OC)c4)ccc3c2=O)cc1	0.3	-14.8%	1.8%	-2.8%	-22.2%
S=C(c1cn(Cc2ccc(Br)cc2)c2ccccc12)N1CCOCC1	2.8	14.1µM*	0.3%	-5.5%	?
C/C(=N\Nc1nc(C)cc(-c2ccccc2)n1)c1ccc(O)cc1	-9.3	?	-41.2%	-10.1%	?
CC(C)(C)NC(=O)COC(=O)c1ccc(NC(=O)CC#N)cc1	-20.0	14.8%	-20.6%	-0.5%	14.7%
CCN(CC)C(=O)c1ccc2c(=O)n(Cc3cccc(Br)c3)c(=S)[nH]c2c1	43.3	7.08µM*	6.9%	1.7%	12.6µM*
SMILES	Giardia killer	RORgamma inh	a7 integrin act	ERG Ets-DNA blk	Gal4-VP16 FLuc
COc1ccc(-c2nc(S(=O)(=O)c3ccc(Cl)cc3)c(N3CCCCCC3)o2)cc1	nt	nt	nt	-6.2%	nt
Cn1c(=O)c2ccccc2n2c(CCl)nnc12	-1.6	-21.8%	-74.6%	12.8%	-0.1%
S=c1[nH]nc(CNc2ccc(Cl)cc2)n1Cc1ccccc1	-3.6	3.55µM*	11.0%	-9.9%	-17.1%
CCN(CC)C(=O)c1ccc2c(=O)n(Cc3ccc4c(c3)OCO4)c(=S)[nH]c2c1	7.7	11.2µM*	6.8%	3.2%	?
O=C(Cn1nc2ccccc2n1)N/N=C/c1cc([N+](=O)[O-])ccc1O	21.5	?	-24.6%	14.0%	1.41µM*
COc1ccc(NC(=O)C2=C(C)Nc3c(C(=O)Nc4ccc(C)cc4)cnn3C2c2cccc(Cl)c2)cc1 (centres undefined)	nt	nt	nt	4.3%	nt
O=C(CNC(=O)c1ccco1)N/N=C/c1ccc(O)cc1O	1.1	?	?	12.3%	6.1%
NNC(=O)c1cc2ccccc2cc1NS(=O)(=O)c1ccccc1	-17.1	20µM*	-14.7%	-1.9%	?
CCc1ccc(N2CN(Cc3ccco3)CNC2=S)cc1	27.0	3.55µM*	-10.2%	-0.1%	?
Cc1ccc(CC(NC(=O)C2CCCCC2)C(=O)O)cc1 (centres undefined)	-4.0	nt	19.8%	-3.0%	nt
CCc1nnc(NC(=O)c2ccc(-c3ccc([N+](=O)[O-])cc3Cl)o2)s1	?	-16.0%	-18.4%	8.3%	-17.1%
Cc1cccc(NNC(=S)Nc2ccccc2)c1	nt	nt	-22.9%	nt	nt
C/C(=N\NC(=O)COc1ccc(C(C)(C)C)cc1)c1ccccc1	3.8	1.0%	-18.7%	15.9%	4.3%
COc1ccccc1Cn1c(=S)[nH]c2cc(C(=O)NCC3CCCO3)ccc2c1=O (centres undefined)	33.6	12.6µM*	-11.4%	-6.2%	?
O=C(CCc1ccccc1)NC(=S)NCc1ccco1	-8.9	7.94µM*	?	3.0%	?
Cc1ccc(C(=O)N/N=C/c2nc3ccccc3n2C)cc1	-0.4	11.2µM*	-22.9%	nt	-11.0%
O=C(CCCCCNC(=O)c1ccccc1)N/N=C/c1ccc(O)cc1O	1.6	-21.1%	?	-5.6%	-15.4%
Cc1nnc(SCc2cnc(-c3ccc(C(C)C)cc3)s2)n1C	3.4	10µM*	9.5%	-2.7%	11.2µM*
CCc1cc(SC#N)cc(CC)c1NC(=O)CCl	-6.4	?	-47.8%	-1.7%	20µM*
O=C(C1CCN(C2CC(=O)N(c3ccc(F)cc3)C2=O)CC1)N1CCOCC1 (centres undefined)	-3.9	12.6µM*	10.5%	3.5%	?
Cc1nn(-c2ccccc2)c(N2CCCC2)c1/C=N/O	2.1	19.0%	-23.3%	-2.6%	5.2%
Cc1ccc(C)c(CN2C(=O)c3ccccc3Sc3ccc(C(=O)NCc4ccco4)cc32)c1	nt	nt	nt	-1.2%	nt
CC(=C(CCOP(=O)(O)O)SC(=O)c1ccccc1)N(C=O)Cc1cnc(C)nc1N	nt	-10.6%	nt	nt	-6.9%
FC(F)(F)c1cnc(NNC(=S)Nc2cccnc2)c(Cl)c1	20.5	12.6µM*	3.6%	7.2%	?
O=C(CN(C1CCCCC1)S(=O)(=O)c1ccc(F)cc1)NCC1CCCO1 (centres undefined)	-84.1*	nt	-74.2%	14.3%	nt
COc1ccc(S(=O)(=O)Nc2ccc(Cc3ccncc3)cc2)cc1C	19.2	31.8%	-18.6%	3.2%	22.4µM*
c1ccc(-c2cn3ccccc3n2)cc1	-14.5	nt	16.8%	-6.9%	nt
